# Many of the other results were omitted from the sample, so hits are more common in it than they were.
# GC-A act = GC-A stimulated cGMP production enhancers – HEK293 GC-A cells, cGMP TR-FRET, EC30 ANP, primary screen | AID 1671463, 2021 | 0% at EC30 ANP, 100% saturating ANP | activation, % at 10 µM | Atrial natriuretic peptide receptor 1 (Homo sapiens), P16066 | 0.14% of 370,000 active; in the data active = activation above about 40%
# NPR2 activator = human GC-B receptor activators, primary screen, HEK293 GC-B cells, cGMP TR-FRET, EC30 CNP; AID 1920062, 2024; Atrial natriuretic peptide receptor 2 (Homo sapiens), P20594; 0.11% of 370,000 active; activation, % at 10 µM; 0% at EC30 CNP, 100% saturating CNP;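 active = activation at 10 µM reaching about 35% in either raw or pattern-adjusted values, limit read from the data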
# ALR H2O2 inh = inhibitors of human ALR sulfhydryl oxidase, primary screen, biochemical, H2O2 detection, HRP-luminol luminescence, single point | FAD-linked sulfhydryl oxidase ALR (Homo sapiens), P55789 | purified ALR, DTT oxidation | inhibition, % (test concentration not listed) | 3.8% of 290,000 active | AID 485317, 2010;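 active = mean replicate inhibition above about 79%, with every replicate also reaching it, limit read from the data; inconclusive = only one of the two criteria met; inactive = mean below limit and not every replicate reaching it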
# HDAC3 inhib = HDAC3 deacetylase inhibitors, primary screen, biochemical, fluorescence, cell-free homogeneous | inhibition, % at 8.3 µM | 0.15% of 320,000 active | Histone deacetylase 3 (Homo sapiens), O15379 | recombinant HDAC3, fluorogenic peptide/trypsin coupled | AID 2718, 2010; in the data active = inhibition above about 26%, passing the limit was not always enough; inconclusive = no clear call, values can overlap the other calls
# An asterisk follows results filed as active; ? = inconclusive; . = no result given.
SMILES,GC-A act,NPR2 activator,ALR H2O2 inh,HDAC3 inhib
Cc1ccc(NC(=O)CSCC(=O)Nc2nnc(C)s2)cc1,-3,-1,71,12
O=C(CCn1c(=O)oc2ccccc21)N1CCN(c2ccc(F)cc2)CC1,-4,-6,97*,-3
CCc1ccc(NC(=O)CSC2=C(C#N)C(c3ccco3)C3=C(CCCC3=O)N2)cc1 (centres undefined),-7,-8,-11,-3
Cc1cc(Sc2ncnc(N)c2[N+](=O)[O-])ncn1,.,.,46,1
COc1ccccc1CCn1cnc(-c2ccc(Br)cc2)c1CC(C)C,2,3,.,.
Cc1ccc(C2=NN(S(=O)(=O)c3ccccc3)C(c3ccco3)C2)cc1 (centres undefined),-5,-2,.,0
OC(c1ccc(F)cc1)c1nc(-c2cc3ccccc3o2)cs1 (centres undefined),8,-2,.,.
CC(C)c1ccc(/C=N/Nc2ccc(C(=O)O)cc2)cc1,4,-2,98*,6
O=C(O)C(=O)Nc1nc(-c2ccc3c(c2)OCCO3)cs1,4,3,3,-2
Cc1ccc(C(=O)CCc2ccc(N)cc2)cc1,2,1,99*,8
CC/C=C\[C@H](O)[C@H](O)C1=C(C)C(=O)[C@]2(O1)C(=O)N[C@@](OC)(C(=O)c1ccccc1)[C@@H]2O,2,10,.,.
COc1ccc(NC(=S)NNC(=O)Cn2nc([N+](=O)[O-])cc2C)cc1,-2,3,81*,3
O=C(NNc1ccc(-c2csnn2)cc1)c1ccccc1C(F)(F)F,1,7,98*,-4
Cc1cccc(CS(=O)(=O)c2ncc(Cl)c(C(=O)NCc3ccccc3)n2)c1,9,5,-1,1
C/C(=N\Nc1ccc(C(=O)O)cc1)c1ccc(Br)cc1,1,-2,98*,9
O=C(Nc1cccc2cccnc12)c1ccc2sc([C@@H]3O[C@H](CO)[C@H](O)[C@H](O)[C@H]3O)nc2c1,3,0,.,.
Oc1c(Cl)cc(Cl)cc1CNc1ccccn1,-2,-7,.,.
CCc1cc(C(=O)N/N=C/c2ccc(O)cc2)c2ccccc2n1,-5,-6,29,-2
CCn1c(C)nc2cc(C(=O)NNC(=S)Nc3ccc(C)cc3)ccc21,-4,-2,86*,8
CCn1c(SCC(N)=O)nc2sc3c(c2c1=O)CCN(C)C3,11,3,40,-10
CCOC(=O)c1ccccc1NC(=O)/C=C/C(=O)O,3,2,98*,1
O=C(O)/C=C/C(=O)Nc1ccccc1C(=O)OCC(=O)c1ccc2c(c1)OCCO2,4,6,88*,3
COc1ccc(N2CCN(Cc3nc4c(c(=O)n(C)c(=O)n4C)n3C(C)C(C)=O)CC2)cc1 (centres undefined),2,1,89*,-1
COc1ccc(NC2CCCN(C(=O)c3csc(C(C)C)n3)C2)cc1OC (centres undefined),0,2,99*,-12
CCCCCCc1c(C)c2ccc(OCC(=O)N[C@@H](Cc3ccccc3)C(=O)O)cc2oc1=O,-1,-4,97*,-4
SMILES,GC-A act,NPR2 activator,ALR H2O2 inh,HDAC3 inhib
CCOc1ccccc1C(=O)N(Cc1ccc(C)o1)C1CCS(=O)(=O)C1 (centres undefined),-7,-8,-7,9
OCn1ncn(-c2ccccc2)c1=S,1,8,92*,-1
N#Cc1c(-c2ccccc2)nc(SCC(=O)N(c2ccccc2)c2ccccc2)[nH]c1=O,-5,5,98*,3
CC(C)c1nc2n[nH]c(N)c2c2c1CSC(C)(C)C2,3,6,98*,-6
COc1ccc(N2CCN(CC(O)COc3c(OC)cccc3OC)CC2)cc1 (centres undefined),1,-1,43,-5
CCOC(=O)N1CCN(C(=O)CS(=O)(=O)Cc2nc(-c3ccccc3C)oc2C)CC1,-2,1,-5,-1
CCOc1cccc(/C=N/Nc2nc(N3CCCC3)nc(N3CCCC3)n2)c1O,-1,-1,-13,-10
CCOC(=O)C(=NC1CCS(=O)(=O)C1)NNc1ccc(Br)cc1 (centres undefined),4,-6,99*,4
C=CCN(C(=O)CSc1nc2c(sc3ccccc32)c(=O)n1CCN(CC)CC)c1ccccc1,-5,2,.,2
O=S(=O)(Nc1ccc(-c2csc(-c3ccccc3)n2)cc1)c1ccc(F)cc1,-1,-7,1,7
OCCCc1n[nH]c(=S)n1-c1ccccc1,3,-3,37,9
O=C1C=C(O)c2c(O)cc(O)c(O)c2C1=O,-12,-9,98*,3
COc1ccc(N2C(=O)CC(Sc3n[nH]c(-c4ccccc4)n3)C2=O)cc1 (centres undefined),-4,-1,99*,?
CC1=NN(Cc2ccccc2)C(=O)C1C(c1ccccc1)C(C#N)C#N (centres undefined),-4,-7,98*,4
CCN(CC)CCn1c(=S)[nH]c2ccc(Br)cc2c1=O,3,-2,97*,-9
COc1cc(/C=N\NC(=O)CNC(=O)C2COc3ccccc3O2)ccc1O (centres undefined),1,1,98*,5
Oc1ccccc1N1CCN(CC(O)COCc2ccccc2Cl)CC1 (centres undefined),-2,-5,99*,-2
COc1ccc(S(=O)(=O)N2CCC(C(=O)Nc3nccs3)CC2)cc1,-1,-2,2,-4
N#C/C(=N/O)c1nc(-c2ccc(F)cc2)cs1,0,6,98*,3
O=C(CCN1CCCCC1)NNC(=S)NC(=O)c1ccc(Br)cc1,1,2,99*,.
Oc1ccccc1-c1n[nH]c(=S)n1Cc1ccco1,3,-6,91*,13
C#CCOc1ccccc1CNC1CCN(Cc2ccccc2)CC1,-21,-5,.,2
CC(=O)Nc1cccc(-c2csc(Nc3ccc(Cl)cn3)n2)c1,-3,-6,98*,-2
CCN(CC)C(=O)CC[C@H]1CC[C@]2(CCCN(C(=O)c3ccco3)C2)O1,5,0,.,.
CCCCC(CCC(=O)O)(C(=O)OCC)c1csc(Nc2ccccc2)n1 (centres undefined),.,.,96*,-7
SMILES,GC-A act,NPR2 activator,ALR H2O2 inh,HDAC3 inhib
CCCc1nc2oc3c(=O)[nH]cnc3c2c2c1CCCC2,2,1,28,2
O=C(O)/C=C/c1cn(Cc2ccccc2)nc1-c1cccnc1,5,3,-3,4
COc1ccc(NC2CCCN(C(=O)c3cccc(C)n3)C2)cc1OC (centres undefined),-7,-8,?,.
CCC(=O)Nc1ccc2c(c1)C(=O)N(C)[C@@H]1CC[C@@H](CC(=O)NCc3ccc(OC)cc3)O[C@H]1CO2,3,4,.,.
CS(=O)(=O)c1ccc(Sc2nc3ccccc3[nH]2)c([N+](=O)[O-])c1,3,6,-43,-3
COC(=O)CSc1nc2c(c(-c3ccc(C)o3)c1C#N)CCCC2,0,-3,-6,2

# Screening data (PubChem)
